# S1P4 antag: human S1P4 receptor antagonism. O95977. S1P4-expressing cells, antagonist mode, reporter read-out. inhibition, % at 4.98 µM. 220,000 tested, 0.26% active; in the data active = inhibition above about 29%;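 also: 0% = wells stimulated with agonist and 100% = vehicle wells without agonist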
# Target sequence (O95977 whole entry, looked up): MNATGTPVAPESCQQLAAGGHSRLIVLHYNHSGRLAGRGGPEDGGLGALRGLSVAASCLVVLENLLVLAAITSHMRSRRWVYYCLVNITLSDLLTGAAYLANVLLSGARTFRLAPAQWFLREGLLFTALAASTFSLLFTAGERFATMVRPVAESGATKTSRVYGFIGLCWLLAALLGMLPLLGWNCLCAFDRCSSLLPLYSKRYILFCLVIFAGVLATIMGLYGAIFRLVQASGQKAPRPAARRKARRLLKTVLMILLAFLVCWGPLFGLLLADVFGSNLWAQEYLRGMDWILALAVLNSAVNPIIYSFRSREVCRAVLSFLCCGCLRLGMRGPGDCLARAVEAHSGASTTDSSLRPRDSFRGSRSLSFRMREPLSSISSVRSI
# S1P4 agonist: agonists of human S1P4 receptor | O95977 | S1P4-expressing cell line, agonist reporter assay | activation, % at 4.98 µM | 220,000 tested, 0.35% active | AID 1509; in the data active = activation above about 11%;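 also: 0% = DMSO vehicle and 100% = reference agonist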
# Hsp70 act: transcriptional activators of Hsp70 | 200,000 tested, 0.04% active | AID 1203 | activation, % at 10 µM | HeLa Hsp70 promoter luciferase reporter, luminescence; scaled: vehicle 0, proteasome-inhibitor control 100%;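 active = activation above the mean across all tested compounds plus 3 SD, cutoff set per campaign, cut at about 5.5% in these data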;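 also: 100% = MG132 at 30 µM as the positive control and 0% = DMSO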
# S1P3 antag: blocks the human S1P3 receptor. CHO S1P3 NFAT-BLA reporter, FRET fluorescence, antagonist mode. 170,000 tested, 0.27% active. inhibition, % at 4.98 µM;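 active = inhibition above the plate cutoff, the mean inhibition of test wells on that plate plus 3 SD, cut at about 28% in these data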;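 also: cells challenged with S1P at its EC80 of 0.8 µM; blue over green emission ratio from cleaved BLA substrate after 4 h stimulation; 0% = S1P-stimulated wells and 100% = unstimulated DMSO-only wells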
# HSF1 inhib: HSF1 inhibition; NIH3T3-HGL HSE-luciferase, MG132-induced, luminescence 8 h; stronger effect = lower value; activity change, negative = inhibition, % at 7.5 µM (by protocol); AID 2098; 300,000 tested, 0.77% active;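 active = more than half of replicate wells show activity change below -50%, luminescence cut by over half; inconclusive = some wells, but at most half, below -50%; inactive = no replicate well below -50%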;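 also: luciferase reports HSF-1 transcriptional activity via heat shock element; 0% = median of DMSO wells and -100% = zero luminescence signal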
# HSF-1 act: increases HSF-1 driven luciferase reporter signal; activation, % at 9 µM; 300,000 tested, 1.7% active; NIH3T3-HGL HSF-1 luciferase reporter, MG132, 8 h; 100% = twice DMSO control signal;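 active = mean replicate activation of at least 50% with a set share of replicates each reaching 50%; inconclusive = only one of those two conditions met; inactive = mean below 50% and too few replicates reaching it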;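 also: 0% = median of the neutral control wells and 100% = twice that signal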
# The depositor's hits bear a star; ? = inconclusive; nt = not tested or not shown. Rows were chosen to be rich in hits. Some 2.9% of all compounds tested hit in one or more screens of this group.
SMILES,S1P4 antag,S1P4 agonist,Hsp70 act,S1P3 antag,HSF1 inhib,HSF-1 act
O=C(NNc1c(Cl)cccc1Cl)C1CCC1,-3,0,nt,2,20,53*
COc1ccc(N2CC(C(=O)OCC(=O)Nc3cccc(C)c3)CC2=O)cc1 (stereo not given),nt,nt,nt,nt,0,-14
CC(C)c1nnc(NC(=O)c2nc(S(=O)(=O)Cc3ccccc3F)ncc2Cl)s1,nt,nt,nt,nt,-80*,-82
COc1cccc(NC(=O)Nc2nnc(Cc3ccccc3F)s2)c1,nt,nt,nt,nt,-67*,-74
CC(=O)c1sc(Nc2nc3ccc(F)cc3s2)nc1C,-2,3,0,-19,55,82*
COc1ccc(-c2cc(C(=O)N(C)Cc3ccc(F)cc3)c3ccccc3n2)cc1OC,nt,nt,nt,nt,-1,-2
COc1ccccc1N1CCN(C(c2cccs2)C(C)NC(=O)c2ccncc2)CC1 (stereo not given),2,0,nt,11,-30,-47
Cc1cc(C(=O)NNS(=O)(=O)c2ccc(F)cc2)nn1C(C)(C)C,10,0,nt,-5,-71*,-79
CC(C)CCN1CCN(Cc2cccn2-c2cccnc2)CC1CCO (stereo not given),-2,0,0,-12,-4,-3
O=C(c1cc(-c2cccc(Cl)c2)nc2ccccc12)N1CCN(c2ccccn2)CC1,nt,nt,nt,nt,0,19
CC1NC(=S)N(C2CCCCC2)C1=O (stereo not given),-39,2,0,-1,-2,-4
CCOc1ccc(S(=O)(=O)N2CCC(C(=O)NCc3ccco3)CC2)cc1C,nt,nt,nt,nt,1,-6
CC1(C)CC(=O)C2=C(C1)c1c(ccc3ccccc13)NC2c1ccco1 (stereo not given),7,-1,0,nt,63,92*
CCCCc1c(O)nc(SCC(=O)N2CCOCC2)n(-c2ccccc2OC)c1=O,nt,nt,nt,nt,39,?
Cc1nn(CC(=O)NCCC2=CCCCC2)c(C)c1[N+](=O)[O-],nt,nt,nt,nt,4,-3
Cc1nc(Sc2ccc(Br)cc2)c(C#N)c(C)c1[N+](=O)[O-],28,-1,nt,0,74,128*
Cc1oc(-c2ccoc2)nc1CN(CC1CCC(=O)N1)C(C)C (stereo not given),-10,2,0,-30,19,72*
N/C(=N\OC(=O)c1ccc2ccccc2c1)c1ccncc1,13,-1,0,-20,14,40
CSc1ccc(C2NN=C(c3ccccc3)S2)cc1 (stereo not given),nt,nt,nt,nt,-28,-27
O=C1c2ccccc2NC(c2ccccc2)N1/N=C/c1ccccc1 (stereo not given),-9,1,0,nt,27,43
COc1ccccc1N1CCN(/N=C/c2cccc(Cl)c2)CC1,nt,nt,nt,nt,16,60*
O=C(NCCc1ccccc1)C1CCC(CNS(=O)(=O)c2ccc(F)cc2)CC1 (stereo not given),nt,nt,nt,nt,3,-22
Cc1ccc(C(=O)CSc2nnnn2C(C)C)c(C)c1,-27,0,0,nt,28,54*
COc1cc(C)ccc1OCCOCCOc1ccc([N+](=O)[O-])cc1,-24,-2,0,0,5,11
Cc1ccc(-c2cc(-c3ccc(C)cc3O)[nH]n2)cc1,nt,nt,nt,nt,52,71*
SMILES,S1P4 antag,S1P4 agonist,Hsp70 act,S1P3 antag,HSF1 inhib,HSF-1 act
COc1ccc(C(=O)N2CCc3ccc(NC(=O)c4ccccn4)cc3C2)cc1F,nt,nt,nt,nt,3,43
COc1ccc(CC(=O)Nc2cccc(-c3nnc(-c4cccc(C)c4)o3)c2)cc1OC,-20,-1,0,85*,-12,-5
O=C1OCCC1Sc1nnc(-c2ccc(Cl)cc2Cl)o1 (stereo not given),0,2,nt,5,-35,-31
C/C(NC(=O)c1ccccc1F)=C1\C(=O)C[C@@H]2[C@H]1C2(C)C,4,2,0,nt,27,51*
C/C=C/c1ccc(OCC(=O)Nc2ccc(OC)c(OC)c2)c(OC)c1,-2,-1,0,-8,-69*,-74
Cc1cccc(NC2(C(F)(F)F)N=C(c3ccccc3)NC2=O)n1 (stereo not given),-7,1,0,nt,-57*,-64
CCOC(=O)c1sc(NC(=O)CC)c(C#N)c1C,12,-1,0,9,4,-9
O=C(NC(=S)N1CCN(c2ccc(Cl)cc2[N+](=O)[O-])CC1)c1ccco1,-1,-1,0,15,-12,9
O=C(NCC(=O)N1CCN(c2ccccc2O)CC1)c1ccc(Br)o1,nt,nt,nt,nt,-52*,-62
Cc1ccc(-n2c(C)cc(/C=c3/sc4nc5ccccc5n4c3=O)c2C)cc1,4,0,0,nt,-82*,-85
CCc1nnc(NC(=O)C2Cc3ccccc3CN2S(=O)(=O)CC)s1 (stereo not given),2,-1,0,-8,-3,13
CC(=O)c1ccc(NC(=S)N2C(C)CCCC2C)cc1 (stereo not given),11,0,0,nt,17,59*
Cc1ccccc1-c1nc2cc(NC(=O)C3CC3)ccc2o1,nt,nt,nt,nt,59,91*
CCCOc1cccc(-c2cc(C(=O)N/N=C/c3ccccn3)c3ccccc3n2)c1,nt,nt,nt,nt,109,143*
COc1ccc(N(C(=O)c2snc(C(N)=O)c2N)C(C(=O)NCc2ccc(F)cc2)c2ccc(O)cc2)cc1 (stereo not given),nt,nt,nt,nt,13,21
Cc1[nH]c2ccccc2c1C(=O)C(=O)N1CC=C(c2ccccc2)CC1,-9,2,0,-41,3,7
Cc1cccc(NC(=O)/C(C#N)=C/c2cn(CC(=O)NCc3ccco3)c3ccccc23)c1C,0,4,0,3,31,61*
COc1ccc(C(=O)N/N=C/C(Br)=C/c2ccccc2)cc1,9,-2,0,-13,116,148*
CCN(CC)c1ccc(/C=N/NC(=O)c2ccc3c(c2)OCCO3)cc1,nt,nt,nt,nt,-52*,-59
CC(C)(C)c1ccc(C(=O)CC(Sc2ccc(Cl)cc2)C(=O)O)cc1 (stereo not given),24,0,0,4,57,56*
c1ccc(N2CCN(c3nc4ccccc4[nH]3)CC2)nc1,-6,0,0,-23,15,63*
Cc1cc(=O)oc2cc(OCc3ccc(C(=O)N4CCN(c5ccccc5)CC4)cc3)ccc12,-4,0,0,2,15,34
COc1cc(OC)c(NC(=O)Cn2cnc3sc(C)c(S(=O)(=O)N4CCOCC4)c3c2=O)cc1Cl,nt,nt,nt,nt,-1,25
COCCC(=O)N1CCC(C(=O)Nc2ccc(Oc3ccccc3)nc2)CC1,nt,nt,nt,nt,12,16
CN(C)Cc1c(O)ccc2ccccc12,2,2,nt,-18,0,-3
CCCC(=O)N1CC(=O)Nc2ccc(C)cc2C1c1ccccc1 (stereo not given),nt,nt,nt,nt,12,12
COCCCC1CCN(C(=O)c2cc(COc3cc(C)ccc3C)on2)CC1,nt,nt,nt,nt,25,54*
